# Source: PubChem BioAssay
# Only some compounds are listed: those with a hit (about 3.6% of all), similar ones and a draw of the others.
# KAT2A inh: GCN5L2 (KAT2A) acetyltransferase inhibition. GCN5L2 HAT assay, ThioGlo1 CoA-SH fluorescence. Potency, µM (series often up to 58.9 µM), without a hit: at the highest dose activity change, negative = inhibition, most hits filed as inhibitors. 390,000 compounds, 0.21% hits. AID 504327; also: potency is read from the fitted curve at half-maximal effect; % is scaled to controls: 0 for no effect and ±100 for the full control effect
# Target sequence (Q92830 whole entry, looked up): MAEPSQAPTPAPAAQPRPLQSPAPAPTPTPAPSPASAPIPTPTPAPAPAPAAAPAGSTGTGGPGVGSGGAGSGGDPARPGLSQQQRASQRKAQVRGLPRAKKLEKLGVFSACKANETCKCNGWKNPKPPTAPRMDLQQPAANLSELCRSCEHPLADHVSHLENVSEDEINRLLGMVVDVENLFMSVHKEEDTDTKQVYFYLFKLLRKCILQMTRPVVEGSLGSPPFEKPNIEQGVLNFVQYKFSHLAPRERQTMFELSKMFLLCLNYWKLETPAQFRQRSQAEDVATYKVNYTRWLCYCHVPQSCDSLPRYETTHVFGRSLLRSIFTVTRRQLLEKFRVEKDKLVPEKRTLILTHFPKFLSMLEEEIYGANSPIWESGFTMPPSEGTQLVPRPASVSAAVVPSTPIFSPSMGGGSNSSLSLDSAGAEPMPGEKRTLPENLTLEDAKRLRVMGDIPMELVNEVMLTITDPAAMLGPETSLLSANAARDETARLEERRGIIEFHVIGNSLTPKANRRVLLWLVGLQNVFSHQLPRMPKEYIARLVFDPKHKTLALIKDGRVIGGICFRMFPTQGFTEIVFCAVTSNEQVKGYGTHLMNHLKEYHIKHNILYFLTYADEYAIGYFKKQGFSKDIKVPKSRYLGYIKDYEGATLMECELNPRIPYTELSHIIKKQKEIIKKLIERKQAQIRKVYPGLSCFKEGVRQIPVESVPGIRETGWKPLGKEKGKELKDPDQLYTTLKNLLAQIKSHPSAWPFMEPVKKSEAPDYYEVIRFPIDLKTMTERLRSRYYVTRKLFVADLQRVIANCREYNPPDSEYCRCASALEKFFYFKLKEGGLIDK
#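 Preincubate 20nM GCN5L2 with compound 15 min, RT → add 50uM ThioGlo1 + 75uM H3(1-25) + 70uM acetyl-CoA → read fluorescence 0 and 20 min. Primary qHTS; fluorescent artifacts likely.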
# Rango-impB inh: inhibitors of Rango-importin beta complex formation; Rango CFP/YFP FRET sensor + importin beta, 45 min; Potency, µM (titrated, usually from 92.2 µM), for inactives: at the top dose inhibition of complex formation; 340,000 compounds, 0.031% hits; calls by dose curve;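 also: potency is read from the fitted curve at half-maximal effect; 0% = DMSO wells and 100% = buffer wells lacking importin beta; nearly all actives have a fitted effect of over 15% in size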
#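 Inhibition scored from the CFP 486 nm/YFP 530 nm FRET ratio 45 min after adding 0.125 microM importin beta to 50 nM Rango biosensor preincubated 5 min with compound (room temperature, PBS with DTT, Tween-20, BSA). No-importin wells as positive control.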
# PLK1 PBD inh: inhibitors of human PLK1 polo-box domain binding. P53350. Plk1 PBD binding of FITC phosphopeptide, fluorescence polarization. Potency, µM, inactives show max response, negative = inhibition, hits mostly inhibitors. 360,000 compounds, 2.8% hits. AID 720504; also: potency is read from the fitted curve at half-maximal effect; series mostly up to about 57 µM; % is scaled to controls: 0 for no effect and ±100 for the full control effect; nearly all actives have a fitted effect of over 65% in size
# Rango release inh: inhibitors of RanGTP-induced Rango-importin beta complex dissociation; Potency, µM (titrated, usually from 46.1 µM), without a hit: top-dose activity change, negative = inhibition; AID 540253; 340,000 compounds, 0.071% hits; Biochemical FRET Rango-importin beta, RanGTP-induced dissociation; O95149+P62826; calls by dose curve; also: potency is read from the fitted curve at half-maximal effect; % of control where 0% means no effect; nearly all actives have a fitted effect of over 45% in size
#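 FRET read at 45 min, room temperature: inhibitors block the CFP/YFP signal rise when RanGTP (0.6 uM Ran, 2 mM GTP, 0.2 uM RCC1) frees Rango (0.1 uM) from importin beta (0.25 uM). Pre-read after 5 min compound exposure flags interference.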
# PI5P4K alpha inh: inhibitors of human PI5P4K alpha; P48426; PI5P4Kalpha enzyme, ADP-Glo luminescence, 60 min; active compounds read low; max response, %; 330,000 compounds, 1.2% hits; AID 652105; active = max response of -50% or lower; inconclusive = between -30% and -50%; inactive = -30% or higher; also: value at the top dose of about 77 µM; % is scaled to controls: 0 for no effect and ±100 for the full control effect
#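 Reactions run in 0.038 M HEPES pH 7.4, 0.28 mM EGTA, 0.1% CHAPS and 5% DMSO, with PI5P4Kalpha, substrate, compound and 5 microM ATP final, one hour at room temperature. Readout is ADP-Glo luminescence.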
# VDR inh: inhibitors of human vitamin D receptor. P11473. VDR-SRC2-3 peptide fluorescence polarization, 2 h. Potency, µM, inactives show max response, negative = inhibition, usual class: inhibitors. 400,000 compounds, 0.93% hits. AID 504847; also: potency is read from the fitted curve at half-maximal effect; % is scaled to controls: 0 for no effect and ±100 for the full control effect
#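 FP read-out; VDR + SRC2-3 coactivator peptide; 23 nl compound by pintool; 2 h RT incubation; reagents held at 4 deg C, protected from light.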
# Active calls of the source: *; ? = inconclusive; / = no result shown. Unless noted, calls follow the shape of the dose curve; as a rule, active = well fitted curve in the direction sought with a large enough effect; inconclusive = small, poorly fitted or top-dose-only effect, or another doubt; inactive = no such curve, though single readings can be large; an effect the other way counts as inactive or inconclusive.
SMILES,KAT2A inh,Rango-impB inh,PLK1 PBD inh,Rango release inh,PI5P4K alpha inh,VDR inh
CN=c1scc(-c2cccs2)n1/N=C/c1ccc(O)c(O)c1O,0%,1%,6.7µM*,1%,-75*,?
CCCCC(CC)COC(=O)CC(C(=O)OCC(CC)CCCC)S(=O)(=O)O (stereo not drawn),?,/,/,/,/,25µM*
O=C(O)c1ccc2c(c1)-c1cc(C(=O)O)ccc1S2(=O)=O,0%,-4%,-8%,-3%,-74*,-25%
CCOc1cc(/C=C2\C(=O)NN(c3ccccc3)C2=O)cc([N+](=O)[O-])c1O,-8%,0%,17µM*,1%,-57*,?
CCOc1ccc(C(=O)Nc2cc(C)ccn2)cc1,-2%,5%,3µM*,-1%,?,35µM*
Clc1ccc(C2=Nn3c(Cn4nnc5ccccc54)nnc3SC2)cc1,-26%,0%,8.4µM*,0%,-20,79µM*
COc1ccccc1N1CCN(C(=O)CN(c2ccccc2OC)S(=O)(=O)c2ccccc2)CC1,-11%,1%,-8%,-7%,-6,-2%
Cc1ccc(C2CC(=O)NC(SCCC(C)C)=C2C#N)cc1 (stereo not drawn),-5%,-2%,13µM*,16%,-6,-17%
CC(Sc1nccn1C)C(=O)Nc1ccccc1C#N (stereo not drawn),-5%,/,/,/,/,0%
Cc1ccc(NC(=O)CSc2nc3ccc(NC(=O)CCc4ccccc4)cc3s2)cc1,-8%,/,/,/,/,18%
Cc1nn(CCC(=O)NCc2cccc(Br)c2)c(=O)c2nn(-c3ccccc3)c(C)c12,-1%,/,/,/,/,-6%
COC(=O)c1ccc2nc(NC(=O)C(C)C)sc2c1,-8%,5%,-2%,9%,2,-9%
O=c1[nH]c(-c2ccncc2)nc2ccccc12,-5%,-5%,5.3µM*,4%,?,79µM*
Cc1ccc(Cl)cc1NC(=O)c1cnn2c1NC(c1ccco1)CC2C(F)(F)F (stereo not drawn),-13%,-4%,-2%,-25%,/,28%
O=[N+]([O-])c1ccc(N2N=C(c3ccco3)CC2c2ccccc2)cc1 (stereo not drawn),2µM*,?,-14%,?,-22,-21%
COc1ccccc1Nc1nn2c(=O)c3ccc(C(=O)NCCc4ccccc4)cc3nc2s1,-6%,/,/,/,/,10%
CCCCCN(CCCCC)C(=O)[C@H](CCC(=O)O)NC(=O)[C@H](Cc1ccc(OP(=O)(O)O)cc1)NC(C)=O,3%,/,/,/,/,-11%
COC(=O)c1ccc(NC(=O)c2ccccc2N(C)S(=O)(=O)c2ccccc2)cc1,1%,0%,24µM*,9%,-18,-10%
CC[C@H](NC(=O)[C@H](CCCN=C(N)N)NC(=O)[C@H](Cc1c[nH]c2ccccc12)NC(=O)[C@@H](N)CS)C(=O)N[C@@H](CCCN=C(N)N)C(=O)N[C@@H](Cc1ccc(O)cc1)C(N)=O,?,/,/,/,/,40µM*
Cc1cc(NS(=O)(=O)c2ccc(NC(=O)/C=C/c3ccccc3)cc2)nc(C)n1,-5%,-1%,4%,0%,3,-9%
CSCC[C@H](NC(=O)[C@H](CC(C)C)NC(=O)CNC(=O)[C@H](Cc1ccccc1)NC(=O)[C@H](Cc1ccccc1)NC(=O)[C@H](CCC(N)=O)NC(=O)[C@H](CCC(N)=O)NC(=O)[C@@H]1CCCN1C(=O)[C@H](CCCCN)NC(=O)[C@@H]1CCCN1C(=O)[C@@H](N)CCCN=C(N)N)C(N)=O,-1%,/,/,/,/,-6%
Cc1ccc(C(=S)N2CCN(Cc3ccccc3)CC2)s1,-5%,-2%,3µM*,9%,3,?
CCOc1ccc(OCCN2CCCCC2)cc1,-4%,0%,-4%,-5%,-1,-10%
CC1CCN(CCOc2ccc(C(=O)c3ccccc3)cc2)CC1,1%,-5%,-3%,0%,5,-9%
COc1ccc(-n2nnnc2SCC(=O)N2CCOCC2)cc1,-5%,1%,-9%,8%,-4,-10%
SMILES,KAT2A inh,Rango-impB inh,PLK1 PBD inh,Rango release inh,PI5P4K alpha inh,VDR inh
NS(=O)(=O)c1ccc(N=C2C(=O)Nc3ccccc32)cc1,-5%,0%,2%,-7%,0,10%
COC(=O)c1sccc1NC(=O)c1cccnc1,/,1%,27µM*,20%,0,-3%
Cn1cnnc1SC/C(O)=C(\C#N)c1nc2ccccc2[nH]1,-2%,-3%,?,-17%,-19,4%
Nn1c(Cc2ccc(Br)cc2)n[nH]c1=S,-1%,-2%,12µM*,-8%,-19,89µM*
COc1ccc2c(c1)c(=O)c(S(=O)(=O)c1ccc(C)c(C)c1)cn2CC(=O)Nc1ccccc1,-3%,/,/,/,/,13%
CC(Sc1cccc[n+]1[O-])C(=O)NC1CCCCC1C (stereo not drawn),2%,6%,24µM*,3%,-19,-17%
COc1cc(/C=C/C(=O)c2cccs2)cc(OC)c1OC,-27%,/,/,/,/,13µM*
Nc1ccc(-c2nc3ccccc3o2)cc1,2%,6%,7%,-1%,-2,-3%
Cc1ccc2c(c1)-c1nc(-c3ccc4c(c3)NC(=O)CO4)cc(-c3ccc(F)cc3)c1CO2,-5%,/,/,/,/,-19%
CCCCC(CC)CNC(=O)c1ccc(Cn2c(=O)[nH]c3cc(OC)c(OC)cc3c2=O)cc1 (stereo not drawn),3%,/,/,/,/,-14%
O=C(CSc1ccc(-c2ccco2)nn1)NCc1ccc(F)cc1,0%,3%,-16%,-4%,-27,-13%
CCS(=O)(=O)c1ncc(Cl)c(C(=O)Nc2ccccc2)n1,0%,/,/,/,/,?
C/C=C/Cn1c(SC)nc2c1c(=O)[nH]c(=O)n2C,-8%,-4%,27µM*,-2%,-11,-9%
O=C(CSc1nccn1-c1ccccc1)Nc1nc2ccccc2s1,-5%,/,/,/,/,-2%
O=C(Nc1ccc(-c2n[nH]c(=S)o2)cc1)c1ccccc1Br,-8%,0%,-11%,41%,-57*,?
CCN1/C(=C/C=C/c2oc3ccc4ccccc4c3[n+]2CC)Oc2ccc3ccccc3c21,1%,?,81%,?,-74*,?
Cn1c(SCC(=O)c2ccccc2)nnc1-c1ccc(O)cc1,-1%,2%,-8%,0%,-6,-21%
CC(=O)Nc1ccc(Nc2c3c4c(cccc4n(C)c2=O)C(=O)c2ccccc2-3)cc1,0%,10%,6.7µM*,1%,5,11%
CCOC(=O)C1=C(CS(=O)(=O)c2ccc(C(C)(C)C)cc2)NC(=O)NC1c1cccc(OC)c1 (stereo not drawn),2%,/,/,/,/,-22%
COc1cccc(-c2cc(NC=O)c3ncc(-c4cccc(C(=O)N(C)C)c4)n3c2)c1,/,/,-24%,/,-68*,/
CC(=O)c1cccc(NC(=O)c2ccc(-n3c(C)nnc3C)cc2)c1,-12%,/,/,/,/,5%
CCOc1ccc(C(c2c(O)nc(SC)[nH]c2=O)c2c(O)nc(SC)[nH]c2=O)cc1,/,6%,24µM*,1%,?,?
Cc1cc(C(=O)N/N=C/c2ccco2)c2ccccc2n1,-1%,0%,-5%,27%,-2,1%
COc1ccc(Nc2cc(C)c3ccc(O)cc3n2)cc1,0%,?,0%,-13%,3,-5%
COc1ccc(CNC(=O)C(=O)NCc2cccnc2)cc1,-2%,-1%,5%,6%,1,19%
